Measured values: PubChem BioAssay (EPA / NIEHS)
The source holds several records for some structures; these can differ, active in one and inactive in another. The source made the active and inactive calls. Rule for the calls: active = hit-call score of the fitted dose curve at least 0.9, where 1 is the maximum; inactive = score below 0.9.

target: CCAAT/enhancer-binding protein beta (Homo sapiens) (UniProt P17676); experiment: ATG_C_EBP_CIS: Attagene CIS-FACTORIAL HepG2 Assay for human CCAAT/Enhancer Binding Protein (C/EBP) beta (AID 2282927); settings: HepG2 Attagene cis-factorial transcription factor reporter; actives raise or lower the signal
Sequence (P17676 whole entry, looked up): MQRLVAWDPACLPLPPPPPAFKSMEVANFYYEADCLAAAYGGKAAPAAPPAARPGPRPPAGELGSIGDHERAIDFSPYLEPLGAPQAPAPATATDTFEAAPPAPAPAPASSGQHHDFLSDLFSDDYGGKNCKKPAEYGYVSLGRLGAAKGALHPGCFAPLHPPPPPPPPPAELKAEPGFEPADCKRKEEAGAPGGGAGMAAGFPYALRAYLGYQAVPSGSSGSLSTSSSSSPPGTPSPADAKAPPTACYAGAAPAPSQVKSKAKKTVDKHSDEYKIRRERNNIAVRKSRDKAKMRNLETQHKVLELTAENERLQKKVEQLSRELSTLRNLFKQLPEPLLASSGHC
Protocol: ATG_CIS is a cell-based, multiplexed-readout assay that uses HepG2, a human liver cell line, with measurements taken at 24 hours after chemical dosing in a 24-well plate.ATG_C_EBP_CIS is one of 52 assay component(s) measured or calculated from the ATG_CIS assay. It is designed to make measurements of mRNA induction, a form of inducible reporter, as detected with fluorescence intensity signals by Reverse transcription polymerase chain reaction (RT-PCR) and Capillary electrophoresis technology.Data from the assay component ATG_C_EBP_CIS was analyzed into 1 assay endpoint. This assay endpoint, ATG_C_EBP_CIS, was analyzed with bidirectional fitting relative to DMSO as the negative control and baseline of activity. Using a type of inducible reporter, measures of mRNA for gain or loss-of-signal activity can be used to understand the reporter gene at the transcription factor-level as they relate to the gene CEBPB. Furthermore, this assay endpoint can be referred to as a primary readout, because this assay has produced multiple assay endpoints where this one serves a reporter gene function. To generalize the intended target to other relatable targets, this assay endpoint is annotated to the dna binding intended target family, where the subfamily is basic leucine zipper.
Human liver HepG2 cells are transiently transfected with multiple reporter transcription units (MRTUs) in 6-well plates using FuGene 6 reagent (Roche; 3 ml FuGene/1 mg DNA). The MRTU constructs are regulated by a cis-regulating element (promoter). […] A major difference between the CIS and TRANS system is that in CIS activities of endogenous TFs are measured, whereas the TRANS assay evaluates changes in activities of exogenous, chimeric NR-Gal4 proteins. […] At the end of 24 hour incubation, total RNA was isolated using TriZol reagent (Invitrogen). The isolated RNA is then reverse-transcribed using oligo(dT) primer and Mo-MLV reverse transcriptase (Invitrogen) with DNAse I (Ambion) treatment for 30 min. The one-tenth of the produced cDNA was amplified by PCR using Taq DNA polymerase (Invitrogen) and two reporter sequence-specific primers. The PCR products were fluorescently labeled by primer extension with 6-arboxyfluorescein (6-FAM) 5'-labeled reporter sequence-specific primer (2 min at 95 C, 20 s at 68 C and 10 min at 72 C) and these products were digested with 5U of HpaI (New England Biolabs) for 2h at 37 C. The fragments were purified using Qiaquick PCR columns (Qiagen), analyzed on an ABI 3130xL genetic analyzer (Applied Biosystems) with peak positions identified by using a set of X-rhodamine (ROX)-labeled MapMarker1000 molecular weight standards (BioVentures). The raw capillary electrophoresis data was processed using Attagraph software (Attagene).

Row | SMILES | outcome | AC50
1 | CC(C)(O)CCc1ccccc1 | inactive | 
2 | CCCCCCCCCCOC(=O)c1ccccc1C(=O)OCCCCCCCC | inactive | 
3 | Cc1cc(O)c(C)c(C)c1O | inactive | 
4 | CCOC(=O)CCCCCCCCC(=O)OCC | inactive | 
5 | CCCC(O)C(CC)CO (stereo not given) | inactive | 
6 | Cc1cc(O)c2c(c1)C(=O)c1cc(O)cc(O)c1C2=O |  | 12.5 µM (active)
7 | CCCCCCCCCCCCCCCCCC(=O)OCCCCCCCCCCCCCC(C)C | inactive | 
8 | CCC(C)(CCCC(C)C)OC(C)=O (stereo not given) | inactive | 
9 | NC(=O)c1c(Cl)cccc1Cl | inactive | 
10 | CC(=O)C1=C(C)[C@@H]2C[C@@]3(C1)[C@H](C)CC[C@H]3C2(C)C | inactive | 
11 | CN(C)C(=O)Nc1ccccc1 | inactive | 
12 | CC(=O)c1cccnc1 | inactive | 
13 | CC/C=C\CCOC(C)OCC (stereo not given) | inactive | 
14 | CC(C)Cc1ccc(C(C)C(=O)O)cc1 (stereo not given) | inactive | 
15 | CCC(C)COC(=O)CC(C)C (stereo not given) | inactive | 
16 | Cc1cc(N)n(-c2ccccc2)n1 | inactive | 
17 | CCCCCC1C(=O)CCC1CC(=O)OC (stereo not given) | inactive | 
18 | CC(C)C(=O)OCC=Cc1ccccc1 | inactive | 
19 | CC(=O)c1ccc(O)cc1 | inactive | 
20 | C=CC(C)(CCC=C(C)C)OC(=O)CC (stereo not given) | inactive | 

Row | SMILES | outcome | AC50
21 | CC1(C)CC(N)CC(C)(CN)C1 (stereo not given) | inactive | 
22 | NC(=O)NC(N)=O | inactive | 
23 | CCCOC(=O)CC | inactive | 
24 | CC(C)OB(OC(C)C)OC(C)C | inactive | 
25 | CCC(C)(C)C1CCC(=O)CC1 | inactive | 
26 | CC(=O)OC(C)(C)C | inactive | 
27 | CCC=C(C)C=O | inactive | 
28 | C=COCC1CCC(COC=C)CC1 (stereo not given) | inactive | 
29 | OCCN1CCOCC1 | inactive | 
30 | CCO[Si](CC)(OCC)OCC | inactive | 
31 | CCCC1CCOC(C)S1 (stereo not given) | inactive | 
32 | CC(C)(C)c1ccc(S)cc1 | inactive | 
33 | CCCCCCCOC(C)=O | inactive | 
34 | O=C1OC2(c3ccc(O)cc3Oc3cc(O)ccc32)c2ccccc21 | inactive | 
35 | C#C[C@]1(O)CC[C@H]2[C@@H]3CCc4cc(O)ccc4[C@H]3CC[C@@]21C | inactive | 158 µM (active)
36 | OCCCO | inactive | 
37 | COc1cc(OC)c2ccc(=O)oc2c1 | inactive | 
38 | CCCCCCOc1ccc(O)cc1 | inactive | 
39 | CCCCC(CC)COCCO (stereo not given) | inactive | 
